The values below come from PubChem BioAssay (Tox21).

Records with an inconclusive call do not appear. Active and inactive are the calls of the source. Calls come from the whole dose curve; as a rule, active = well fitted activation curve with a large enough effect in the signal ratio in the repeat runs (not every such curve was filed as active); inconclusive = weak or mixed curves, or effect the other way; inactive = no such curve, though single readings can be large or run the other way; the % refers to the signal ratio.

Glucocorticoid receptor (Homo sapiens), sequence (P04150 whole entry, looked up): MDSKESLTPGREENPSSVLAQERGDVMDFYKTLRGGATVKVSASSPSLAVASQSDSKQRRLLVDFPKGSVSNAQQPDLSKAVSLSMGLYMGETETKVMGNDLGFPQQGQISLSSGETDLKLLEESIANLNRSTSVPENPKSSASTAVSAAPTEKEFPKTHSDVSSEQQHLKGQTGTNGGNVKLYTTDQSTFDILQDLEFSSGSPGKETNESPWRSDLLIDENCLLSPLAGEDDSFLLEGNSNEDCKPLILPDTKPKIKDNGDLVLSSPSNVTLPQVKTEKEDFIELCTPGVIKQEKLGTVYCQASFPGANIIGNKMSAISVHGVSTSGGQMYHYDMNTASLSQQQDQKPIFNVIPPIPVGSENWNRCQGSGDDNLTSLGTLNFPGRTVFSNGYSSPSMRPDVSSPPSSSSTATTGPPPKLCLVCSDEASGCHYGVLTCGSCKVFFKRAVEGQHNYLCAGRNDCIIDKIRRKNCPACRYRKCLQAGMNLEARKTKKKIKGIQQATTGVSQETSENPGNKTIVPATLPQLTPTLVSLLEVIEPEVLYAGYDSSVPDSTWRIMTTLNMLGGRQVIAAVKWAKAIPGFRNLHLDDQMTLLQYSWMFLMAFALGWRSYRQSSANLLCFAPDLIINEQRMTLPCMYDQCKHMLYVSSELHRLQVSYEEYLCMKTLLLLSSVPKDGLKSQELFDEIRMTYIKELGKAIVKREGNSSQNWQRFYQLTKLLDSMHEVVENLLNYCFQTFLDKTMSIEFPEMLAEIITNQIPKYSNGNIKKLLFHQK

The experiment deals with Glucocorticoid receptor (Homo sapiens) (UniProt P04150). The experiment in a line: qHTS assay to identify small molecule agonists of the glucocorticoid receptor (GR) signaling pathway (AID 720691). Particulars: GR-bla HeLa, beta-lactamase reporter ratio, 18 h; series mostly up to 62.4 µM. The source says:
U.S. Tox21 Program National Center for Advancing Translational Sciences [NCATS] NIH Chemical Genomics Center [NCGC] U.S. Environmental Protection Agency [EPA] National Institutes of Environmental Health Sciences [NIEHS] National Toxicology Program [NTP] U.S. Food and Drug Administration [FDA] Tox21 Assay Overview: The Glucocorticoid receptor (GR) is one of the members of the nuclear receptor family of ligand-dependent transcription factors. GR plays a critical role in carbohydrate, protein and lipid metabolisms and programmed cell death. CellSensor GR-bla HeLa cell line (Invitrogen) contains a beta-lactamase reporter gene under the control of the glucocorticoid response element stably integrated into HeLa cells, a cervical cancer cell line that expresses glucocorticoid receptor. The activation of the reporter gene under culture conditions can be detected by fluorescence intensity. This cell line has been used to screen the Tox21 10K compound library and to identify the compounds that activate the GR signaling.
Tox21 Assay Protocol Summary: The GR-bla HeLa cells were dispensed at 1500 cells/6 ul/well in 1536-well black wall/clear bottom plates using a Multidrop Combi (ThermoFisher Scientific, Waltham, MA) dispenser. After the assay plates were incubated at a 37 C/5% CO2 incubator for 4 hours, 23 nL of compounds dissolved in DMSO, positive controls or DMSO only was transferred to the assay plate by a pintool station (Kalypsys, San Diego, CA). The plates were incubated at 37 C for 18 hours. After 1 uL of LiveBLAzerTM B/G FRET substrate was added using a Flying Reagent Dispenser (Aurora Discovery, San Diego, CA), the plates were incubated at room temperature for 2 hours, and fluorescence intensity was measured by an Envision plate reader (PerkinElmer, Shelton, CT).
A general note: In qHTS, concentration-response curves come from the screen itself.
In the case of `CC(C)COP(=O)(OCC(C)C)OCC(C)C`, the result was inactive.
With `ClCCOCOCCCl` the entry was “inactive”; with `CCCCOC(=O)c1ccccc1N`, “inactive”.
Take `ClC(Cl)(Cl)C(Cl)(Cl)Cl`: the outcome was inactive.
For `CCCCOP(=O)(O)OCCCC`, the outcome was inactive.
With `C(CCOCC1CO1)COCC1CO1` (stereo not given) the entry was “inactive”; with `O=C(O)c1ccc2[nH]cc(CCCCN3CC=C(c4ccccc4)CC3)c2c1`, “inactive”.
As to `ClC(Cl)C(Cl)Cl`, the outcome was inactive.
Then `O=C1CN=C(c2ccccc2)c2cc([N+](=O)[O-])ccc2N1`, with “inactive”; and `CC1CCC(=O)O1` (stereo not given), with “inactive”.
With `OC(c1ccc(F)cc1)(c1cncnc1)c1ccccc1Cl` (stereo not given) the entry was “inactive”.
Regarding `CC1=C(C(=O)Nc2ccccc2)S(=O)(=O)CCO1`, the result was inactive.
Consider `N#Cc1c(Cl)cccc1Cl`, for which the outcome was inactive.
Then `C=CCC1=C(C)[C@@H](OC(=O)[C@@H]2[C@@H](C=C(C)C)C2(C)C)CC1=O`, with “inactive”; and `CC(C)CP(=S)(S)CC(C)C`, with “inactive”.
For `CCOP(=S)(Oc1cnc(C(C)(C)C)nc1)OC(C)C` (stereo not given), the result was inactive.
Then `[Cl][Sn]([Cl])([Cl])[Cl]`, with “inactive”; and `CCOP(=S)(OCC)SCSP(=S)(OCC)OCC`, with “inactive”.
For `CC(Cl)(Cl)[N+](=O)[O-]`, the outcome was inactive.
Regarding `Nc1ccccc1Cl`, the outcome was inactive.
`COC(=O)C(C)Oc1ccc(Oc2ccc(Cl)cc2Cl)cc1` (stereo not given): the outcome was inactive.
For `CNNC`, the outcome was inactive.
Consider `CCOP(=O)(N=C1SCCS1)OCC`, for which the outcome was inactive.
With `CS(=O)(=O)c1cc(C(F)(F)F)ccc1C(=O)c1cnoc1C1CC1`, the result was inactive.
Turning to `CC(C)CC(N(C)C)C1(c2ccc(Cl)cc2)CCC1` (stereo not given), the outcome was inactive.
As to `CC1(C)COP(Oc2ccccc2)OC1`, the result was inactive.
Take `CC(=O)CCc1ccc2c(c1)OCO2`: the outcome was inactive.
Consider `O=NN1CCCCC1`, for which the outcome was inactive.
`COc1cc(OC)nc(Sc2cccc(Cl)c2C(=O)O)n1`: the outcome was inactive.
For `ClC(Br)Br`, the outcome was inactive.
With `N#CC(Cl)(Cl)Cl`, the outcome was inactive.
In the case of `C[C@H]1CCC[C@H](O)CCCCCc2cc(O)cc(O)c2C(=O)O1`, the outcome was inactive.
`O=C(CCCN1CCC(n2c(=O)[nH]c3ccccc32)CC1)c1ccc(F)cc1`: the result was inactive.
As for `COC(=O)C1=CCCN(C)C1`, the result was inactive.
For `O=C(Nc1ccccc1)N(Cc1ccc(Cl)cc1)C1CCCC1`, the result was inactive.
Then `COC(=O)C(c1ccccc1)C1CCCCN1` (stereo not given), with “inactive”; and `c1coc(-c2nc3ccccc3[nH]2)c1`, with “inactive”.
On to `CC(C)[N+](=O)[O-]`, for which the result was inactive.
For `O=C(Nc1ccccc1)c1ccccc1I`, the result was inactive.
Then `O=C(Cc1ccccc1)OCc1ccccc1`, with “inactive”.
